# Measured values taken from PubChem BioAssay (EPA / NIEHS).
# “And” between values parts separate entries of the source, which are not always exact repeats. Equal entries are not always repeated. Records with an inconclusive call do not appear. A structure can be active in one record and inactive in another. The source made the active and inactive calls. The calls were made as follows: active = hit-call score of the fitted dose curve at least 0.9, where 1 is the maximum; inconclusive = response in the unintended direction; inactive = score below 0.9.
# How the values were obtained:
# [1] = target: rat Peripheral-type Benzodiazepine Receptor (PBR), Tspo (gene 24230) (UniProt P16257); assay: NVS_MP_rPBR: NovaScreen (NVS) Membrane Protein Assay for rat Peripheral-type Benzodiazepine Receptor (PBR) (AID 2283335)
# In short: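 Single-concentration duplicate screening at 25 uM preceded concentration-series retesting of actives. Binding of a specific radioligand to rat kidney membrane PBR was read by filtration radiodetection after 1 h, with plate-wise positive and negative controls.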
# [2] = target: bovine Estrogen Receptor (ER), ESR1 (gene 407238) (UniProt P49884); assay: NVS_NR_bER: NovaScreen (NVS) Nuclear Receptor Binding Assay for bovine Estrogen Receptor (ER) (AID 2283345);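 also: actives lower the bound radioligand count which means they displace the ER ligand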
# In short: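 Cell-free radioligand binding with bovine uterine membrane extracts, read 18 hours after dosing by scintillation counting. Loss of signal versus DMSO baseline indicates displacement. Primary screen run in duplicate at 25 uM, actives followed in concentration series.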
# [3] = target: chimpanzee Androgen Receptor (AR), AR (gene 747460) (UniProt O97775); assay: NVS_NR_cAR: NovaScreen (NVS) Nuclear Receptor Binding Assay for chimpanzee Androgen Receptor (AR) (AID 2283346);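 also: radioligand displacement from AR measured by scintillation counting in a cell-free assay; a loss of bound radioligand signal versus DMSO counts as binding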
# In short: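 Radioligand binding to chimpanzee AR expressed in Sf9/Sf21 cells, cell-free, measured 72 h after dosing by lysate-based scintillation counting. Loss of signal vs DMSO; initial duplicate screen at 25 uM, actives retested in concentration series.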
# [4] = target: Estrogen receptor (Homo sapiens) (UniProt P03372); assay: NVS_NR_hER: NovaScreen (NVS) Nuclear Receptor Binding Assay for human Estrogen Receptor (ER) (AID 2283348)
# In short: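 MCF7-derived receptor extract, radiolabelled ligand, competitive displacement. Read: scintillation counts at 18 h. DMSO = negative control/baseline. Primary 25 uM duplicate; follow-up concentration–response.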
# [5] = target: Estrogen receptor (Homo sapiens) (UniProt P03372); assay: OT_ER_ERaERa_1440: Odyssey Thera (OT) 24-hour HEK293T Protein-Complementation Assay for Estrogen Receptor-alpha/-alpha Homodimer (AID 2283349);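 also: hits raise fluorescence above DMSO for agonists and antagonists alike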
# In short: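 Cells (HEK293T) carrying the fragment-tagged ERα LBD (aa 310-547) pair are treated with chemical for 24 hours. Nuclear and/or cytoplasmic fluorescence is then quantified on a laser scanning cytometer. Activity is scored as signal gain against DMSO.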
# [6] = target: Estrogen receptor (Homo sapiens) (UniProt P03372); assay: OT_ER_ERaERa_0480: Odyssey Thera (OT) 8-hour HEK293T Protein-Complementation Assay for Estrogen Receptor-alpha/-alpha Homodimer (AID 2283351);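 also: rise in fluorescence from reassembled reporter fragments on ERα LBD homodimer in nucleus or whole cell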
# In short: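 Measures ERα LBD (aa 310-547) homodimer complementation in stably transfected HEK293T at 8 h post-dose, with fluorescence intensity quantified on a laser scanning cytometer relative to DMSO controls.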
# [7] = target: Estrogen receptor (Homo sapiens) + Estrogen receptor beta (Homo sapiens) (UniProt P03372+Q92731); assay: OT_ER_ERaERb_0480: Odyssey Thera (OT) 8-hour HEK293T Protein-Complementation Assay for Estrogen Receptor-alpha/-beta Heterodimer (AID 2283352)
# In short: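 Increase in mean fluorescence intensity, measured by laser scanning plate cytometry, reported ER-alpha/ER-beta LBD complementation in HEK293T cells after 8 h chemical exposure. DMSO served as baseline; basal signal is low, punctate and cytoplasmic.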
# [8] = target: Androgen Receptor/SRC-1 Co-activator, AR (gene 367) (UniProt P10275); assay: OT_AR_ARSRC1_0960: Odyssey Thera (OT) 16-hour HEK293T Protein-Complementation Assay for Androgen Receptor/SRC-1 Co-activator (AID 2283353);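 also: actives raise the signal above DMSO so potency reflects increased AR and SRC-1 complex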
# In short: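 Sixteen-hour cell assay: Venus halves fused to AR and SRC-1 in HEK293T report binding. Images at 488/635 nm give an N/C ratio in the 488 nm channel over ≥400 cells, analysed as signal increase over DMSO.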
# [9] = target: Androgen Receptor/SRC-1 Co-activator, AR (gene 367) (UniProt P10275); assay: OT_AR_ARSRC1_0480: Odyssey Thera (OT) 8-hour HEK293T Protein-Complementation Assay for Androgen Receptor/SRC-1 Co-activator (AID 2283354);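 also: hits raise the complementation signal above DMSO so AC50 marks enhancers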
# In short: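 Split-Venus PCA, stable HEK293T, AR/SRC-1 fusions; 8 h exposure. Readout: 488nm N/C fluorescence ratio, ≥400 cells/image; fitted upward vs DMSO baseline.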
# [10] = NVS_IC_rCaBTZCHL: NovaScreen (NVS) Ion Channel Assay for Calcium Channel, Type L, Benzothiazepine Site (CaBTZCHL) (AID 2283337)
# In short: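 Benzothiazepine-site binding was assessed in a tissue-derived, cell-free rat cortical membrane system. After 1.5 h exposure, radioactivity retained on filters was quantified by scintillation; positive and negative controls accompanied every plate.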
# [11] = target: rat Gamma-Aminobutyric Acid Type A Receptor BDZ, alpha 6 site (GABARa6), Gabra6 (gene 29708) (UniProt P30191); assay: NVS_LGIC_rGABARa6: NovaScreen (NVS) Ligand-Gated Ion Channel Assay for rat Gamma-Aminobutyric Acid Type A Receptor BDZ, alpha 6 site (GABARa6) (AID 2283339)
# In short: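 Actives from a 25 uM duplicate screen were retested in concentration series (max 50 uM). Specific radioligand displacement from rat cerebellar membranes was counted by filter-based scintillation at 1 h; DMSO served as baseline.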
# NCBI gene 100848466 = assay: NVS_NR_bPR: NovaScreen (NVS) Nuclear Receptor Binding Assay for bovine Progextron Receptor (PR) (AID 2283343);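 as to AC50: actives lower bound radioligand signal below DMSO meaning displacement of the label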
# In short: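 Scintillation counts of bound radioligand were read 18 hours after chemical addition to membranes extracted from bovine uterus. Displacement was scored as loss of signal relative to DMSO controls. Screening began at 25 uM in duplicate.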
# [12] = target: Bile acid receptor (Homo sapiens) (UniProt Q96RI1); assay: NVS_NR_hFXR_Agonist: NovaScreen (NVS) Nuclear Receptor Binding Assay for human Farnesoid X Receptor Agonism (FXR) (AID 2283347)
# In short: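 Agonist-mode FXR assay read by time-resolved FRET 1 h after compound addition, using isolated human receptor protein without cells. Duplicate 25 uM single-point primary screen, concentration series for confirmed actives; DMSO as baseline.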
# bovine Estrogen Receptor (ER), ESR1 (gene 407238), sequence (P49884 whole entry, looked up): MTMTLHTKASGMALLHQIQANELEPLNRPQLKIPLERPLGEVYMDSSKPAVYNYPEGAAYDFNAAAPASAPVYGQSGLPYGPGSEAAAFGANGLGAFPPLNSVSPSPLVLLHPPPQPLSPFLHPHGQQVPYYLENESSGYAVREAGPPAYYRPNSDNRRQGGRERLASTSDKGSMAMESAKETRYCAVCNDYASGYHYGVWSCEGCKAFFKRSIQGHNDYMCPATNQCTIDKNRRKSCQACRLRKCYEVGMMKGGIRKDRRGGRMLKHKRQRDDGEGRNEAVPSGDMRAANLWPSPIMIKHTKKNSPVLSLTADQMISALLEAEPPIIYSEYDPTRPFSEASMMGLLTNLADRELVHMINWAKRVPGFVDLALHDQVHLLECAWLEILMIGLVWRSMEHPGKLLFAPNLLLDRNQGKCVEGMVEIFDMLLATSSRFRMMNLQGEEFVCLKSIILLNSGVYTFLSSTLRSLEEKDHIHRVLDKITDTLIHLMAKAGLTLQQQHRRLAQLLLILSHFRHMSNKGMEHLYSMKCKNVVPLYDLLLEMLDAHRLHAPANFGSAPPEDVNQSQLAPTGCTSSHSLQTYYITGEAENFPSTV
# rat Peripheral-type Benzodiazepine Receptor (PBR), Tspo (gene 24230), sequence (P16257 whole entry, looked up): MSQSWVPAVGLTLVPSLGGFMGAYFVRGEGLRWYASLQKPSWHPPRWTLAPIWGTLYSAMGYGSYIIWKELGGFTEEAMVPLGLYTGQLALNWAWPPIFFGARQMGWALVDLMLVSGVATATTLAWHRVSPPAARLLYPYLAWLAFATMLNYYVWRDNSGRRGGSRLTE
# Androgen Receptor/SRC-1 Co-activator, AR (gene 367), sequence (P10275 whole entry, looked up, the tested form may be a part): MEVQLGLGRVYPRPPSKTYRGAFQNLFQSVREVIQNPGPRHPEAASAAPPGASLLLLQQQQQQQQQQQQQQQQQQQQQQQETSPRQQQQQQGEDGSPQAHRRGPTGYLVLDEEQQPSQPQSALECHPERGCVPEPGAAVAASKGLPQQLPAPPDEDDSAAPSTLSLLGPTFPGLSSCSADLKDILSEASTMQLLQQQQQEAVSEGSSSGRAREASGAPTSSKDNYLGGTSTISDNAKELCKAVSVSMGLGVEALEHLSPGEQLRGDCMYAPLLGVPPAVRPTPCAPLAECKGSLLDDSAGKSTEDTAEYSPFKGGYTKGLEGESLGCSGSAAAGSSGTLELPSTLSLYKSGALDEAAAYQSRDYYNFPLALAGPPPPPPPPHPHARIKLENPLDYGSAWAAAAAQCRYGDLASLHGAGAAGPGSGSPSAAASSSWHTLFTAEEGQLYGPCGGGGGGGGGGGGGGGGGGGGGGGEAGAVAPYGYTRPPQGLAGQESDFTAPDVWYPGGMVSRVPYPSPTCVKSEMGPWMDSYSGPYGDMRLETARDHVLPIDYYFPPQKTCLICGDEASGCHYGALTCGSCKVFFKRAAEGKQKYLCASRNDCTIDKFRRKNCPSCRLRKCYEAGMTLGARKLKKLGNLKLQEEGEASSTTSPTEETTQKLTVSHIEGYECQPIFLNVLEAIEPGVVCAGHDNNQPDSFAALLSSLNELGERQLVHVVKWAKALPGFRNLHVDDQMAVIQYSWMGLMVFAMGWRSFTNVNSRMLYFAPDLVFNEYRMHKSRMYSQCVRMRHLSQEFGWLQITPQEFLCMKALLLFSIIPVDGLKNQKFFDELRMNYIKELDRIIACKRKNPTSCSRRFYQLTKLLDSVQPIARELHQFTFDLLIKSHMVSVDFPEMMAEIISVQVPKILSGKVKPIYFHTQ
# chimpanzee Androgen Receptor (AR), AR (gene 747460), sequence (O97775 whole entry, looked up): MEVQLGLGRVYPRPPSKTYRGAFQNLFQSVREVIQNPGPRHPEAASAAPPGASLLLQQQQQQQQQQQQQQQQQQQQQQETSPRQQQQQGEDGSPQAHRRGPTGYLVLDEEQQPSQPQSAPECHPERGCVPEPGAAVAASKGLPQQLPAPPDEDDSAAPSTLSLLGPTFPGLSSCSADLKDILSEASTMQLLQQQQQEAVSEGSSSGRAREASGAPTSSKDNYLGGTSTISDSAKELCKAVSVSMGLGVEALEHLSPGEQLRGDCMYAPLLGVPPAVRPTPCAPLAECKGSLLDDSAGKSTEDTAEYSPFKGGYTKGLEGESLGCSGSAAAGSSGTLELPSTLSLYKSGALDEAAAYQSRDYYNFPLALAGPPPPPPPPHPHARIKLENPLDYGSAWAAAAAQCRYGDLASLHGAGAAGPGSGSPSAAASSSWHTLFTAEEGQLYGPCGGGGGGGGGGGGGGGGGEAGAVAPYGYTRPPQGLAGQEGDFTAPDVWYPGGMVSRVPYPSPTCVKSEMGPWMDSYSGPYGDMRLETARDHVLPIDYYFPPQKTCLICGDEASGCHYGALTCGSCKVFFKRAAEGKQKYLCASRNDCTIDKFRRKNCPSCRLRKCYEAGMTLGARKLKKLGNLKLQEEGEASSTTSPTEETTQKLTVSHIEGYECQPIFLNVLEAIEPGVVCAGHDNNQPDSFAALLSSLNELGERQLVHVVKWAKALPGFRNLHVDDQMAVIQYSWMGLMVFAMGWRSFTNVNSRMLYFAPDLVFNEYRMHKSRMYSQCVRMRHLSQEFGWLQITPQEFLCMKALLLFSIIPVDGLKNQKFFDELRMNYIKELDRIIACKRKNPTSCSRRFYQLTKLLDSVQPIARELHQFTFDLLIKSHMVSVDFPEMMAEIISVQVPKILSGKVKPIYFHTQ
# Estrogen receptor (Homo sapiens) + Estrogen receptor beta (Homo sapiens), sequence (P03372 whole entry, looked up, the tested form may be a part): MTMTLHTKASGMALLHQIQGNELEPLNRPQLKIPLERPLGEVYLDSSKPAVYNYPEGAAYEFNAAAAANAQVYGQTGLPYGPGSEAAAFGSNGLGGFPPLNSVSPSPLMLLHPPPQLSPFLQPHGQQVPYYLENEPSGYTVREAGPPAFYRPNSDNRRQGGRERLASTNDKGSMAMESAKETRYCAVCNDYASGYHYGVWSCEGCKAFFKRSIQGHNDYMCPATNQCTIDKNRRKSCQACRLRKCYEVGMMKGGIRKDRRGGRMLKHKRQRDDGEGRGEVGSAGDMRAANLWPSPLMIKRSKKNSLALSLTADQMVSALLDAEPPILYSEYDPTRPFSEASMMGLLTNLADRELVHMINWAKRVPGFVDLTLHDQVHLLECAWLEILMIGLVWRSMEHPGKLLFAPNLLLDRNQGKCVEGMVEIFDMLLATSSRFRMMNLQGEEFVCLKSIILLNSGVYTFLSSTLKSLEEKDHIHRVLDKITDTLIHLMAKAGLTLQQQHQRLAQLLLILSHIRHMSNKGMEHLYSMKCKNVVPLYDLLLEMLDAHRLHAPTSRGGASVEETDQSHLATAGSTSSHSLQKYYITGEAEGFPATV
# Estrogen receptor (Homo sapiens) + Estrogen receptor beta (Homo sapiens), sequence (Q92731 whole entry, looked up, the tested form may be a part): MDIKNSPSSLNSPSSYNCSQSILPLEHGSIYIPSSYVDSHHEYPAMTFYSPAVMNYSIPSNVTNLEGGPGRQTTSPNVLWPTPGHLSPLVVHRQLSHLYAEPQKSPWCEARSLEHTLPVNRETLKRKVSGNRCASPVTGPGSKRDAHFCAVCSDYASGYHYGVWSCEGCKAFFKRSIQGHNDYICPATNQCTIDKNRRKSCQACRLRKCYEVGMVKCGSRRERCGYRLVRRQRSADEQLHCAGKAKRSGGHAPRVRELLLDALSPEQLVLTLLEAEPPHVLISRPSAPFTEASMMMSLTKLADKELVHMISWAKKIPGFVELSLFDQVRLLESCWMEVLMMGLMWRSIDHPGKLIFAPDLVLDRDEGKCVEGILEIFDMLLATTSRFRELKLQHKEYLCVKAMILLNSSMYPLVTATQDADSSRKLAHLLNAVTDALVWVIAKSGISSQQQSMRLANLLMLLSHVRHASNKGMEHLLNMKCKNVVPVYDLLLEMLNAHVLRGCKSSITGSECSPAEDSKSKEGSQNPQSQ
# Estrogen receptor (Homo sapiens), sequence (P03372 whole entry, looked up, the tested form may be a part): as the sequence (P03372 whole entry, looked up, the tested form may be a part) above
# rat Gamma-Aminobutyric Acid Type A Receptor BDZ, alpha 6 site (GABARa6), Gabra6 (gene 29708), sequence (P30191 whole entry, looked up): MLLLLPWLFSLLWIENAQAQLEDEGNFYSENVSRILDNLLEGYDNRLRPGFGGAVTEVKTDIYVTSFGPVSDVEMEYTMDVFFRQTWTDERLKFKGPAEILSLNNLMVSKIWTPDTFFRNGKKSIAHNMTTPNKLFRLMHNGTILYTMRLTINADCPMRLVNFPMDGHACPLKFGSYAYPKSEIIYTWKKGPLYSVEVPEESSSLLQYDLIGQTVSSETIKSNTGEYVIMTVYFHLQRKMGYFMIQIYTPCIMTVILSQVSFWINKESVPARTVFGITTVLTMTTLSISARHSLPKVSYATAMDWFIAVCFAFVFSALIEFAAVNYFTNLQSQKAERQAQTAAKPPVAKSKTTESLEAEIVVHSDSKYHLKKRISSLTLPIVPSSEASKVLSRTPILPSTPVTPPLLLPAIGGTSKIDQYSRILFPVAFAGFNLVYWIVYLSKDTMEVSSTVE
# Bile acid receptor (Homo sapiens), sequence (Q96RI1 whole entry, looked up): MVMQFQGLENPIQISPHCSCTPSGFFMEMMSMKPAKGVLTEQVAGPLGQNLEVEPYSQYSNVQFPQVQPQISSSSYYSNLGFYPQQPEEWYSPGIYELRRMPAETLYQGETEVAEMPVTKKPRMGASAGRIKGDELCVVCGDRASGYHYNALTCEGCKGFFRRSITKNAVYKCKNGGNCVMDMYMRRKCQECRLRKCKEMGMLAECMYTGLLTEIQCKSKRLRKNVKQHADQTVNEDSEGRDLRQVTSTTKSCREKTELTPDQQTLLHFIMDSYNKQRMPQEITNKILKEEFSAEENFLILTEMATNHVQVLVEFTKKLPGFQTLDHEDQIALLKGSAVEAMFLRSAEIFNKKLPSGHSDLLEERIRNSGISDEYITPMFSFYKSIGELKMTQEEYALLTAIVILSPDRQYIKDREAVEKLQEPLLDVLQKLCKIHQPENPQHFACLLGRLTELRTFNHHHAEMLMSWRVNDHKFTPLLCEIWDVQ
compound,measurement,setting,value
Clc1ccc(C2(Cn3cncn3)CC(Br)CO2)c(Cl)c1 (configuration not stated),AC50,[1],14.5 µM (active)
same,outcome,[2],inactive
same,AC50,[3],7.36 µM (active)
same,outcome,[4],inactive
same,outcome,[5],inactive
same,outcome,[6],inactive
same,outcome,[7],inactive
C[C@@H]1C[C@@H]([C@H](O)CC2CC(=O)NC(=O)C2)C(=O)[C@@H](C)C1,AC50,[1],33.3 µM (active)
same,outcome,[1],inactive
same,outcome,[3],inactive
CC(C)(c1ccc(OCC2CO2)cc1)c1ccc(OCC2CO2)cc1 (configuration not stated),AC50,[1],4.31 µM (active)
same,outcome,[2],inactive
same,outcome,[3],inactive
same,AC50,[4],14.2 µM (active)
same,outcome,[5],inactive
same,outcome,[6],inactive
same,outcome,[7],inactive
same,AC50,[8],79.1 µM (active)
same,outcome,[9],inactive
COP(=O)(OC)O/C(=C\Cl)c1cc(Cl)c(Cl)cc1Cl,AC50,[1],0.38 µM (active)
same,outcome,[2],inactive
same,outcome,[4],inactive
same,outcome,[5],inactive
same,outcome,[6],inactive
same,AC50,[8],67.5 µM (active)
same,outcome,[9],inactive
Nc1ccc(-c2ccc(N)c(Cl)c2)cc1Cl,outcome,[1],inactive
same,outcome,[2],inactive
Cn1sc(Cl)cc1=O,outcome,[1],inactive
same,outcome,[10],inactive
same,outcome,[11],inactive
same,outcome,[5],inactive
same,outcome,[6],inactive
same,outcome,[7],inactive
COP(=S)(OC)Oc1ccc(S(=O)(=O)N(C)C)cc1,AC50,[1],1.45 µM (active)
O=C(O)C(F)(F)C(F)(F)C(F)(F)C(F)(F)C(F)(F)C(F)(F)C(F)(F)C(F)(F)C(F)(F)C(F)(F)F,AC50,NCBI gene 100848466,23.1 µM (active)
O=C1C2(Cl)C3(Cl)C4(Cl)C(Cl)(Cl)C5(Cl)C3(Cl)C1(Cl)C5(Cl)C24Cl (configuration not stated),outcome,[1],inactive
same,outcome,[3],inactive
same,outcome,[12],inactive
same,AC50,[8],19.2 µM (active) and 46.6 µM (active) and 26 µM (active)
same,AC50,[9],28.5 µM (active) and 76.6 µM (active) and 31.5 µM (active)
O=C(Cc1ccccc1)c1ccccc1,AC50,[1],9.94 µM (active)
same,outcome,[2],inactive
same,outcome,[4],inactive
same,outcome,[5],inactive
same,outcome,[6],inactive
COP(=S)(OC)Oc1c(Cl)cc(C)cc1Cl,outcome,[1],inactive
COP(=S)(OC)Oc1ccc(Sc2ccc(OP(=S)(OC)OC)cc2)cc1,AC50,[1],0.307 µM (active)
same,AC50,[10],25 µM (active)
same,outcome,[2],inactive
same,outcome,[3],inactive
same,AC50,[4],1.73 µM (active)
same,outcome,[5],inactive
same,outcome,[6],inactive
same,outcome,[7],inactive
same,outcome,[8],inactive
same,outcome,[9],inactive
CCNc1nc(NC(C)(C)C)nc(SC)n1,outcome,[1],inactive
same,outcome,[3],inactive
ClCC(Cl)CCl,outcome,NCBI gene 100848466,inactive
same,outcome,[2],inactive
CCOP(=S)(OCC)Oc1ccc(S(C)=O)cc1 (configuration not stated),outcome,[1],inactive
